Bioassay records: PubChem BioAssay, National Center for Advancing Translational Sciences (NCATS)
HT1080 IDH1KD tx = qHTS for induction of synthetic lethality in tumor cells producing 2HG: qHTS for the HT-1080-IDH1KD cell line; HT-1080 IDH1 knockdown viability, ATP luminescence, 48 h; Potency, µM (top dose mostly 46.1 µM), inactives show at the highest dose activity, negative = toxicity, hits mostly cytotoxic; 2% of 360,000 active; AID 686971, 2013;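 further: potency means the concentration at half of the fitted maximal effect; 0% = DMSO wells and -100% = cell-free medium wells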
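IDH1KD HT-1080 cells, 750/well, RPMI + 5% FBS; compound pinned after 2 h settling; 48 h, 37 °C; CellTiter-Glo luminescence; % activity normalised to DMSO and no-cell wells; curves fitted, classed by r2 and efficacy.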
DT40 TDP1 no CPT = qHTS for Inhibitors of human tyrosyl-DNA phosphodiesterase 1 (TDP1): qHTS in cells in absence of CPT. AID 686978, 2013. 15% of 420,000 active. DT40 Tdp1-/- hTDP1 cells, no CPT, ATP luminescence, 48 h. Potency, µM (doses to about 46.2 µM), inactives show at the highest dose activity change, negative = growth inhibition, hits mostly inhibitors; further: potency means the concentration at half of the fitted maximal effect; nearly all actives have a fitted effect of over 55% in size
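Luminescent ATP content (CellTiter-Glo) served as the growth readout. Knockout chicken DT40 cells expressing human TDP1 were exposed to compounds without camptothecin for a minimum 48 hr at 37 °C.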
IL-1B inflam inh = qHTS for Inhibitors of Inflammasome Signaling: IL-1-beta AlphaLISA Primary Screen; THP-1 LPS/ATP IL-1B secretion, AlphaLISA, 16 h; stronger effect = lower value; activity change, % at 57.5 µM; 4.7% of 360,000 active; AID 743279, 2014; in the data active means activity change below about -50%; inconclusive means mostly about -30% to -49%
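Secreted IL-1B measured by AlphaLISA bead assay after 16 h compound exposure of THP-1 cells; compounds (final up to 57.5 uM) added 1 h before LPS (250 ng/mL) and ATP (1.25 mM) stimulation; lower signal means less secretion.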
HT1080NT lethal = qHTS for induction of synthetic lethality in tumor cells producing 2HG: qHTS for the HT-1080-NT fibrosarcoma cell line. HT-1080-NT fibrosarcoma viability, CellTiter-Glo ATP luminescence, 48 h. 1.6% of 360,000 active. Potency, µM (titrated, usually from 46.1 µM), inactives show at the highest dose activity, negative = less viability, most hits filed as cytotoxic;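 further: NT is the 2HG producing partner of a matched IDH1 knockdown line; potency means the concentration at half of the fitted maximal effect; 0% = DMSO-treated cells and -100% = media-only wells without cells; nearly all actives have a fitted effect of over 55% in size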
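Luminescent CellTiter-Glo readout after 48 hours of compound exposure at 37 degrees C defined viability of HT-1080-NT cells. Activity was normalized to DMSO wells and cell-free media wells; concentration-response curves were fitted and assigned curve classes.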
DT40 TDP1 CPT = qHTS for Inhibitors of human tyrosyl-DNA phosphodiesterase 1 (TDP1): qHTS in cells in presence of CPT | chicken DT40 Tdp1-/-;hTDP1 cells + 20 nM CPT, ATP luminescence, 48 h | 12% of 420,000 active | Potency, µM (titrated, usually from 46.2 µM), inactives show at the top dose activity change, negative = growth inhibition, most hits filed as inhibitors | AID 686979, 2013; further: potency means the concentration at half of the fitted maximal effect; nearly all actives have a fitted effect of over 55% in size
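Chicken DT40 Tdp1-/- cells stably complemented with human TDP1 were seeded at 400 cells/well in medium containing 20 nM camptothecin, exposed to pin-transferred compounds, and grown at 37 °C for at least 48 hr. Viability was read as ATP luminescence.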
Starred values were filed as active, the others as inactive; ? = inconclusive; nt = not tested or not shown; [ ] = another dose, or the depositor's remark. The list is not random: actives were taken first. Their share in the collection is about 19%. Unless noted, the call rests on the fitted dose curve; in most records, active means well fitted curve in the direction sought with a large enough effect; inconclusive means small, poorly fitted or top-dose-only effect, or another doubt; inactive means no such curve, though single readings can be large; an effect the other way counts as inactive or inconclusive. Unless noted, on the % scale 0 is the no-effect control and ±100 the full control effect.

SMILES	HT1080 IDH1KD tx	DT40 TDP1 no CPT	IL-1B inflam inh	HT1080NT lethal	DT40 TDP1 CPT
Brc1ccc(CN2CCN(c3ccccn3)CC2)s1	-5%	-19%	-83*	0%	-9%
O=C(CC1CC2CCC1C2)NC1CCCCCCC1 (centres undefined)	-3%	7%	26	-2%	3%
O=C(c1cc(-c2ccccc2)on1)N1CCOc2ccc(CN3CCN(c4ccccn4)CC3)cc2C1	nt	1%	nt	nt	8%[9.04 µM]
Cc1cc(OCC(=O)Nc2cc(-c3nn4c(C)nnc4s3)ccc2C)ccc1Cl	10%	?	4	2%	4.1µM*
Cc1ccc(N(CC(=O)N2CCCCCC2)S(C)(=O)=O)cc1	-3%	7%	-7	3%	4%
CC(C)C[C@H]1CNC(=S)N1C[C@H]1CCCN1C[C@H](Cc1ccccc1)N1C[C@H](CC(C)C)N(CCc2ccccc2)C1=S	-2%	16µM*	3	-3%	13µM*
CCCC(=O)Nc1ccccc1OCc1cc(=O)n2cc(C)ccc2n1	nt	?	nt	nt	-6%
Cc1cccc(C)c1N1C(=O)CCC(C)(C)C1=O	-5%	18%	17	13%	-11%
Fc1ccccc1/C=N/Nc1nc2ccccc2o1	22%	-2%	-9	23%	?
CC(=O)Nc1cccc(-c2cnc(N)c(C(=O)c3cccnc3)n2)c1	-25%	10µM*	-99*	-24%	8.2µM*
O=C(Cn1cnc2ccccc21)Nc1ccc(SC(F)F)cc1	?	2.3µM*	-61*	-26%	21µM*
CS(=O)(=O)Nc1cccc(C2=NN(C(=O)c3ccc(F)cc3)C(c3cccs3)C2)c1 (centres undefined)	-27%	?	-10	-22%	?
Cc1cc(C(=O)CSc2nnc(N)s2)c(C)n1CCc1ccc(F)cc1	-3%	-29%	-9	-1%	?
CC(NC(=O)c1noc2c1CCCC2)c1ccccc1 (centres undefined)	-3%	?	0	-2%	-13%
COc1ccc(CCN2C(=O)N[C@@H](C(C)C)C2=O)cc1	10%	-2%	46	6%	13%
COc1ccc(-c2noc(CCC(=O)Nc3ccc4c(c3)OCCO4)n2)cc1	-22%	15µM*	-2	-25%	16µM*
CC(C)C(N)c1csc(NC(=O)Nc2ccccc2C(C)(C)C)n1 (centres undefined)	?	?	-60*	?	18µM*
O=C1C=C(NCc2ccccc2)c2ccccc2C1=O	4.6µM*	15µM*	-101*	3.7µM*	5.8µM*
CCN1CCCC1CNC(=O)c1cnn(-c2nccc(-c3ccccc3F)n2)c1C (centres undefined)	nt	-19%	nt	nt	-2%
COc1cccc2[nH]c3c(=O)n(CCCN4CCOCC4)cnc3c12	2%	-3%	44	0%	-2%
Cc1cccc(C)c1NC(=O)C(C1CC1)n1c(-c2ccc(-c3ccccc3)cc2)nc2ccccc21 (centres undefined)	-15%	?	0	-12%	?
CCN1C/C(=C/c2ccc(OC)c(O)c2)C(=O)/C(=C/c2ccc(OC)c(O)c2)C1	?	12µM*	-72*	?	13µM*
COc1cc(/C=N/Nc2nc3ccccc3[nH]c2=O)ccc1O	19%	-7%	5	7%	-7%
COc1ccc(N(CC(C)C)S(=O)(=O)c2nnc(NC(=O)c3cccs3)s2)cc1	nt	21µM*	nt	nt	?
CCN(c1ccccc1C)S(=O)(=O)c1nnc(NC(=O)c2ccc(OC)c(OC)c2)s1	nt	?	nt	nt	-22%
SMILES	HT1080 IDH1KD tx	DT40 TDP1 no CPT	IL-1B inflam inh	HT1080NT lethal	DT40 TDP1 CPT
Cc1cc2nc(-c3ccc(F)cc3)c(Cc3ccccc3)n2c(C)c1Br	?	21µM*	32	?	21µM*
CCCC(=O)N1CCC1(C)C(=O)Nc1ccccc1C(C)(C)C (centres undefined)	19%	-18%	25	25%	0%
CCOC(=O)Cn1nnnc1CN(Cc1cccs1)Cc1cc2cc(C)cc(C)c2[nH]c1=O	-4%	15µM*	53	10%	21µM*
CC(C)c1cc(C(N)=O)c(NC(=O)c2cccc(COc3ccc(Cl)cc3)c2)s1	-22%	?	?	-12%	26µM*
CCOC(=O)C1=CCN(S(=O)(=O)c2ccccc2Cl)C1c1cccc(Br)c1 (centres undefined)	?	?	48	?	?
CC1Nc2ncnc(N3CCN(c4ccccc4)CC3)c2N(Cc2ccc(Cl)cc2)C1=O (centres undefined)	-12%	18µM*	?	-19%	?
O=C(NCc1ccccc1F)c1cccc(S(=O)(=O)NCc2ccccc2)c1	-11%	?	-3	-7%	7%
O=C(Nc1ccncc1Cl)c1ccncc1	1%	9%	4	17%	-14%
O=C(c1cc(C2CC2)nn1-c1ccccc1)N1CCN(S(=O)(=O)c2c(F)cccc2F)CC1	6%	-15%	0	-1%	?
Cc1cc2nc(-c3cccc(NC(=O)c4ccc(Br)o4)c3C)oc2cc1C	?	23µM*	-8	-30%	?
Cc1ccc(-c2noc(-c3ccc(NC4CCCC4)c([N+](=O)[O-])c3)n2)cc1	nt	-15%	nt	nt	-29%
CCc1cccc(C)c1NC(=O)c1cnn(-c2ccc(OC)cc2)c1C1CCN(C(=O)OC(C)(C)C)CC1	nt	18µM*	nt	nt	18µM*
CC1=NN(c2ccccc2)C(=O)C1C(=O)C(=O)Nc1ccc(F)cc1 (centres undefined)	15%	?	-10	11%	?
CCOC(=O)N=Nc1c(O)n(CC(=O)OC)c2ccccc12	15%	4%	8	16%	2%
Cc1cccc(NC(=O)N2CCCC2C(=O)Nc2ccccc2)c1 (centres undefined)	-1%	-6%	3	15%	?
CC(=O)Nc1cccc(NC(=O)C(=O)c2cn(CC(=O)N3CCCC3)c3ccccc23)c1	7%	?	-2	0%	?
CC(=O)c1cccc(NC(=O)Nc2cnn(Cc3ccc(Cl)cc3Cl)c2)c1	14µM*	?	?	?	?
COc1cc(C2CC(=O)Nc3cc4c(cc32)OCCO4)cc(OC)c1O (centres undefined)	nt	21µM*	nt	nt	?
O=C(COC(=O)CCSc1ccccc1)Nc1cc(F)ccc1F	8%	-2%	15	5%	2%
CCOc1cc(CN2CCN(S(=O)(=O)Cc3ccccc3)CC2)ccc1OC	-5%	23µM*	15	14%	-19%
CCc1ccc(C(C(=O)NC(C)(C)CC)N(Cc2ccco2)C(=O)Cn2nnc3ccccc32)cc1 (centres undefined)	1%	?	11	-2%	18µM*
